This passage reports Euclidean distance results from the supplement of paper PMC10127200.

Where a name gives a salt, the structure may show the parent alone.

For the first assay, the system named is HEPG2. Put plainly: Euclidean distance of Cell Painting phenotypic profile (signed KS, 77 features) to DMSO centroid (dimensionless distance); 5 or 10 uM (library dependent); higher = stronger phenotypic change vs DMSO (phenoactivity). Particulars: 48 h. In a few lines:
(§1)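 Library compounds were applied at 10 or 5 uM, depending on the library, with 0.1% DMSO final, for 48 h to five cancer lines and a healthy fibroblast line. After staining, cells were imaged confocally at 20X across 9 fields per well, and Harmony extracted 77 features, each scored as a signed Kolmogorov-Smirnov statistic against vehicle wells on the same plate. Phenoactivity is the Euclidean distance between each profile and the median vehicle profile, with profiles first plate-position corrected, correlation-weighted and averaged over replicates at the top dose.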
`CO[C@@]1(NC(=O)Cc2cccs2)C(=O)N2C(C(=O)O)=C(COC(N)=O)CS[C@@H]21` [Cefoxitin sodium]: the Euclidean distance was 0.857. Turning to `CCOC(=O)CCNc1cc(N2CCc3ccccc3CC2)nc(-c2ccccn2)n1`, the Euclidean distance was determined as 2.41. In the case of `COC(=O)[C@]12CCC(C)(C)C[C@H]1[C@H]1C(=O)C=C3[C@@]4(C)C=C(C#N)C(=O)C(C)(C)[C@@H]4CC[C@@]3(C)[C@]1(C)CC2` [Bardoxolone Methyl], the Euclidean distance was 4.01. The molecule `Nc1cc(F)ccc1NC(=O)c1ccc(CNC(=O)/C=C/c2cccnc2)cc1` [Tucidinostat (Chidamide)] displayed an Euclidean distance of 3.09. The same measure, in the same setting: the value for `Clc1ccc2c(c1)CCc1cccnc1C2=C1CCNCC1` [Desloratadine] was 2.17.

The next assay deals with OVCAR4. Described as above. The conditions noted are these: 48 h. In a few lines: as §1
`Cn1cnc2c1c(=O)[nH]c(=O)n2C` [Theobromine] displayed an Euclidean distance of 0.9. In the case of `Nc1nc(OCc2cc(Br)cs2)c2[nH]cnc2n1` [Lomeguatrib], the Euclidean distance amounted to 1.04. `Cc1nnc(SCC2=C(C(=O)O)N3C(=O)[C@@H](NC(=O)Cn4cnnn4)[C@H]3SC2)s1` [Cefazolin Sodium] showed an Euclidean distance of 1.27.

For `c1ccc2[nH]c(-c3cscn3)nc2c1` [Thiabendazole], the Euclidean distance came out at 0.914.

`CCC(Cc1c(I)cc(I)c(N)c1I)C(=O)O` (stereo not given) [Iopanoic acid] displayed an Euclidean distance of 0.713. `CCOC(=O)[C@H](CCc1ccccc1)N[C@H]1CS[C@H](c2cccs2)CN(CC(=O)O)C1=O` [Temocapril HCl]: the Euclidean distance amounted to 0.878. Regarding `C[C@]12CC[C@@H]3c4ccc(O)cc4C[C@@H](CCCCCCCCC[S+]([O-])CCCC(F)(F)C(F)(F)F)[C@H]3[C@@H]1CC[C@@H]2O` (stereo not given in full) [Fulvestrant], the Euclidean distance is 1.56. The molecule `N#CC[C@H](C1CCCC1)n1cc(-c2ncnc3[nH]ccc23)cn1` [Ruxolitinib Phosphate] yielded an Euclidean distance of 1.26. As for `C[S+](CC[C@H](N)C(=O)[O-])C[C@H]1O[C@@H](n2cnc3c(N)ncnc32)[C@H](O)[C@@H]1O` (stereo not given in full) [Ademetionine], the Euclidean distance came to 0.658.

Molecule `OC[C@@H](O)[C@@H](O)[C@H](O)[C@H](O)CO` [D-Mannitol] displayed an Euclidean distance of 0.791.

As to `COC(=O)c1ccc(O)cc1` [Methyl 4-hydroxybenzoate], the Euclidean distance was 1.19. With `CCCCC1C(=O)N(c2ccccc2)N(c2ccccc2)C1=O` [Phenylbutazone], the Euclidean distance is 1. Regarding `Cc1nc2n(c(=O)c1CCN1CCC(c3noc4cc(F)ccc34)CC1)CCCC2` [Risperidone], the Euclidean distance worked out at 0.674. `CC[C@H](C)C(=O)O[C@H]1C[C@@H](C)C=C2C=C[C@H](C)[C@H](CC[C@@H]3C[C@@H](O)CC(=O)O3)[C@H]21` [Lovastatin] registered an Euclidean distance of 0.909.

Regarding `COc1ccccc1O` [Guaiacol], the Euclidean distance worked out at 1.43.

Consider `O=C(O)c1cn(-c2ccc(F)cc2)c2cc(N3CCNCC3)c(F)cc2c1=O` [Sarafloxacin HCl], for which the Euclidean distance came to 0.719. In the case of `NS(=O)(=O)NCCNc1nonc1/C(=N/O)Nc1ccc(F)c(Br)c1`, the Euclidean distance came out at 0.884. For `O=C1C(O)=C([C@H]2CC[C@H](c3ccc(Cl)cc3)CC2)C(=O)c2ccccc21` [Atovaquone], the Euclidean distance is 1.08. On the same count and under the same terms, the result for `C=CC(=O)N1C[C@H](Nc2ncnc3[nH]ccc23)CC[C@@H]1C` reads 0.786; that for `CC(C)(C)OC(=O)N[C@H]1CCCCC/C=C\[C@@H]2C[C@@]2(C(=O)NS(=O)(=O)C2CC2)NC(=O)[C@@H]2C[C@@H](OC(=O)N3Cc4cccc(F)c4C3)CN2C1=O` [Danoprevir (ITMN-191)], 1.69.

Molecule `Cc1cc(-n2c(=O)[nH]c(=O)n(C)c2=O)ccc1Oc1ccc(SC(F)(F)F)cc1` [Toltrazuril] yielded an Euclidean distance of 1.41. As to `CC(COc1ccccc1Cc1ccccc1)N1CCCCC1` (stereo not given) [Benproperine phosphate], the Euclidean distance was determined as 1.42. Same read-out and setting: the value for `CCOC(=O)C1=C(COCCN)NC(C)=C(C(=O)OC)[C@@H]1c1ccccc1Cl` [Levamlodipine] was 0.931; that for `COc1ccccc1OCC(O)CO` (stereo not given) [Guaifenesin] was 1.31. The molecule `COCCOC(=O)C1=C(C)NC(C)=C(C(=O)OC(C)C)C1c1cccc([N+](=O)[O-])c1` (stereo not given) [Nimodipine] returned an Euclidean distance of 1.09. For the molecule `COC(=O)C1=C(C)NC(C)=C(C(=O)OCCN(C)Cc2ccccc2)C1c1cccc([N+](=O)[O-])c1` (stereo not given) [Nicardipine HCl], the Euclidean distance was 1.31.

Regarding `CC#CC(=O)N1CCC[C@H]1c1nc(-c2ccc(C(=O)Nc3ccccn3)cc2)c2c(N)nccn12` [Acalabrutinib (ACP-196)], the Euclidean distance was determined as 1.22. The molecule `COc1cc(Nc2ncc(F)c(Nc3ccc4c(n3)N(COP(=O)(O)O)C(=O)C(C)(C)O4)n2)cc(OC)c1OC` [R788 (Fostamatinib) Disodium] came in with an Euclidean distance of 2.19. As for `CC(C)(C)c1nc(-c2cccc(NS(=O)(=O)c3c(F)cccc3F)c2F)c(-c2ccnc(N)n2)s1` [Dabrafenib Mesylate], the Euclidean distance stood at 1.47. The molecule `COc1ccc2cc([C@H](C)C(=O)O)ccc2c1` [Naproxen] yielded an Euclidean distance of 1.28. `NCCS` [2-Aminoethanethiol] displayed an Euclidean distance of 1.1.

On to `Cn1cc(Nc2nccc(N3C[C@H]4CC[C@@H](C3)N4C(=O)[C@@H]3CC3(F)F)n2)cn1`, for which the Euclidean distance was determined as 3.68. `CCN(CC)CCOC(=O)c1ccc(N)cc1` [Procaine HCl] showed an Euclidean distance of 0.916. With `O=c1c(O)c(-c2ccc(O)c(O)c2)oc2cc(O)ccc12` [Fisetin], the Euclidean distance came to 0.911. Same read-out and setting: the result for `CC(C)NCC(O)COc1ccc(CC(N)=O)cc1` (stereo not given) [Atenolol] reads 0.667; that for `CO[C@@]1(NC(=O)Cc2cccs2)C(=O)N2C(C(=O)O)=C(COC(N)=O)CS[C@@H]21` [Cefoxitin sodium], 0.983; that for `CCOC(=O)CCNc1cc(N2CCc3ccccc3CC2)nc(-c2ccccn2)n1`, 1.95. Molecule `COC(=O)[C@]12CCC(C)(C)C[C@H]1[C@H]1C(=O)C=C3[C@@]4(C)C=C(C#N)C(=O)C(C)(C)[C@@H]4CC[C@@]3(C)[C@]1(C)CC2` [Bardoxolone Methyl] registered an Euclidean distance of 6.33.

Molecule `Nc1cc(F)ccc1NC(=O)c1ccc(CNC(=O)/C=C/c2cccnc2)cc1` [Tucidinostat (Chidamide)] returned an Euclidean distance of 2.66. `Clc1ccc2c(c1)CCc1cccnc1C2=C1CCNCC1` [Desloratadine] had an Euclidean distance of 1.88.
